Screening data from PubChem.
This is one part of a sample in which hits are shown more often than they occur.
TTR transcr act: increases transthyretin transcription. 92,000 compounds, 1.3% hits. activation, % at 16.7 µM. SH-SY5Y TTR promoter Gaussia luciferase, luminescence; 100% = recombinant luciferase protein wells;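 active = activation above the mean of all tested compounds plus 3 SD, cut at about 9.5% in these data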;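 also: cells exposed to compounds for one day before reading; 0% = median of all test compound wells on the plate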
TTR inh HuH7: HuH7 TTR transcription inhibition, counter-screen | shares compounds with TTR transcr act | HuH7 TTR promoter-Gaussia luciferase reporter, luminescence | inhibition, % at 16.7 µM | 1,100 compounds, 4% hits | AID 1117279;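 active = average inhibition above the solvent-only control wells' mean plus 3 SD, cut at about 15% in these data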;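 also: 0% = cells with DMSO only and 100% = cells with inhibitor control FD; inhibitors lower well luminescence so higher value means more inhibition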
TTR act confirm: confirmation of human transthyretin transcription activators | shares compounds with TTR transcr act | SHSY5Y TTR promoter Gaussia luciferase, luminescence; 100% = purified Lucia enzyme wells, no cells | activation, % at 16.7 µM | 1,100 tested, under 10 active | AID 1117280;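 active = mean activation above a set limit taken from the earlier primary screen, cut at about 11% in these data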;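 also: 0% = DMSO-treated cells and 100% = recombinant Lucia luciferase without cells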
The depositor's hits bear a star.

SMILES | TTR transcr act | others
COC(=O)C[C@@H]1CC[C@@H]2[C@@H](COc3ccc(NC(C)=O)cc3C(=O)N2C)O1 | 1
COc1ccc(-n2nnnc2SC(C)C(N)=O)cc1 (centres undefined) | 2
COc1ccc(C2Nc3ccccc3C(=O)N2Cc2cccnc2)cc1COc1c(C)cccc1C (centres undefined) | -2
O=S1(=O)c2c(NCc3ccco3)cccc2Oc2ccccc2CN1Cc1cn(Cc2ccc(Cl)cc2)nn1 | 1
O=C(NCc1csc2ccccc12)Nc1cc(Cl)cc(Cl)c1 | 1
O=C(CNC(=O)c1[nH]cnc1C(=O)N[C@@H](Cc1ccccc1)C(=O)OCc1ccccc1)OCc1ccccc1 | 5
CC1CC1C(=O)OCC(=O)Nc1cccc([N+](=O)[O-])c1 (centres undefined) | 12* | TTR inh HuH7=-5;TTR act confirm=0
O=C(COC(=O)c1ccc(Cl)nc1)Nc1cc(S(=O)(=O)N2CCCCC2)ccc1Cl | -1
Cc1ccc(C(=O)Nc2nnc(-c3ccco3)o2)cc1 | 6
CCC(C)[C@H](NC(=O)N1CC(=O)Nc2ccccc21)C(=O)N[C@@H](Cc1c[nH]c2ccccc12)C(=O)O (some centres undefined) | 12* | TTR inh HuH7=-22;TTR act confirm=0
CCCOc1ccc(C(C)=O)cc1Cc1c(O)nc(SC)[nH]c1=O | -2
CN(C)[C@H]1CCN(c2cccc3c2S(=O)(=O)N2CC[C@@H](C2)O3)C1 | 1
Cc1ccccc1NC(=O)CCCCCN1C(=O)[C@@H]2Cc3ccccc3CN2C1=O | -1
CC(=O)O[C@H]1C=C[C@@H](NC(=O)OC(C)(C)C)C1 | 2
O=C(NNS(=O)(=O)c1ccc(F)cc1F)c1csc(-c2cccnc2)n1 | 19* | TTR inh HuH7=-13;TTR act confirm=0
CC(C)[C@H](NC(=O)N1c2ccccc2NC(=O)[C@@H]1C(C)C)C(=O)N[C@@H](C(=O)O)c1ccccc1 | 27*
CC(O)C(=O)N/N=C/c1cccc2ccccc12 (centres undefined) | -1
C=CCOC(=O)C(CO)NC(=O)CCCC(=O)O (centres undefined) | 2
O=C(Nc1ccc(OC(F)(F)F)cc1)Nc1c(-c2ccccc2)nc2ncccn12 | 0
FC(F)(F)c1ccccc1NC(=S)OCCN1CCCC12CCC(c1ccccc1)CC2 (centres undefined) | 1
OCCCNc1ncnc2[nH]ncc12 | 4
O=C(NNC(=O)c1ccc(Cl)cc1Cl)c1csc(-c2cccnc2)n1 | -3
COC(=O)C1CN(Cc2ccccc2)CCS(=O)(=O)N1Cc1cccc(Cl)c1 (centres undefined) | 2
O=C(NC1CC1)c1ccc2c(c1)S(=O)(=O)c1cc(Cl)ccc1C2=O | 3
Cc1ccc(C)n1-c1ccc(C(=O)NCC2CCCO2)cc1 (centres undefined) | 2
SMILES | TTR transcr act | others
CC(C)C[C@@H]1COc2cc(F)ccc2S(=O)(=O)N1 | 1
O=C(N=C1SC2CS(=O)(=O)CC2N1Cc1ccccc1)C1CC1 (centres undefined) | 0
COc1ccccc1C(=O)n1ccc2ccc(-c3ccc4ccn(Cc5ccccc5)c4c3)cc21 | 0
O=C(CSc1nnc(CNC(=O)c2ccccc2)o1)NCc1ccc2c(c1)OCO2 | 17* | TTR inh HuH7=-16;TTR act confirm=0
COc1cc(C(=O)N2CCN(C(=O)c3ccco3)CC2)cc(OC)c1OC | -3
CNC(=O)N(O)C1N(C)C(=O)N(Cc2ccccc2)C1(C)C (centres undefined) | 1
CC1(C)CC(=O)C2=C(C1)OC1=C(C2)C(=O)CC(C)(C)C1 | 2
COc1ccc(C(c2nnnn2Cc2ccccc2)N2CCN(C(=O)c3ccco3)CC2)cc1 (centres undefined) | -4
COC(C(=O)Nc1ccccc1F)c1ccccc1 (centres undefined) | 15* | TTR inh HuH7=-7;TTR act confirm=0
COC(=O)[C@]12C[C@H](CC(=O)N3CCN(C(=O)C4CC4)CC3)C(=O)N(Cc3cccc4ccccc34)C1=C[C@H](COCc1ccccc1)O[C@@H]2C | -2
COc1ccccc1NC(=O)CCC(=O)O | 15* | TTR inh HuH7=5;TTR act confirm=-1
C[C@@H]1COc2cc(Br)ccc2S(=O)(=O)N1Cc1cn(CCC2OCCO2)nn1 | 1
COCCCNC(=O)/C=C/[C@H]1O[C@@H](n2cnc3c(NC(=O)c4ccccc4)ncnc32)[C@H](O)[C@@H]1O | 3
C=CCN(CC=C)C[C@@H]1CSCCS(=O)(=O)N1 | 0
O=S1(=O)[C@H]2C[C@@H]3C=C[C@@]2(CN1Cc1ccc(Cl)cc1)O3 | 17* | TTR inh HuH7=-12;TTR act confirm=0
COc1cccc(CNC(=O)COC(=O)C2CCN(c3ccc(C(F)(F)F)cn3)CC2)c1 | -2
COC(=O)[C@]12C[C@H](CC(=O)N3CCN(C(=O)c4ccco4)CC3)C(=O)N(Cc3cccc4ccccc34)C1=C[C@H](C1CCCC1)O[C@@H]2C | -1
CCCC/C=C1/[C@H](CC)N(C)C2=N[C@@H](c3ccccc3)CC(=O)N21 | -1
Cc1ccnc2c(N3C(=O)C4C5C=CC(C5)C4C3=O)cccc12 (centres undefined) | 9.8* | TTR inh HuH7=-8;TTR act confirm=0
Cc1cc(OC(=O)c2cccc(Cl)c2)c([N+](=O)[O-])c(=O)[nH]1 | 1
O=C(NC12CC3CC(CC(C3)C1)C2)c1ccco1 | -1
CN(C(=O)[C@@H]1CC=C[C@@H]2CCN(C3CCCCC3)C(=O)[C@@H]21)c1ccccc1 | 2
Cc1ccc(-c2nc3ncccn3c2NC(=O)Nc2ccc(OC(F)(F)F)cc2)cc1 | 4
Cc1ccc(C(=O)O/N=C2\CCCc3ccccc32)cc1 | 23* | TTR inh HuH7=-2;TTR act confirm=0
CC(=O)N1CCN(S(=O)(=O)c2ccc(Cl)cc2F)CC1 | 1
SMILES | TTR transcr act | others
CC(Oc1cccc2cccnc12)C(=O)N/N=C/c1ccccc1 (centres undefined) | -2
C[C@H]1[C@@H](N(C)Cc2ccccc2)CC[C@@]23CCCN2C(=O)CCC[C@@H]13 | 0
O=C(NCCc1ccccc1)OCc1cn(-c2ccc(F)cc2)nn1 | 3
CC(=O)c1sc(-c2ccccc2)cc1NS(=O)(=O)c1ccc(C)cc1 | 4
COC(=O)Cn1nc(-c2ccccc2)c2cccc(C(F)(F)F)c21 | -1
C/C=C\C(=O)Nc1cccc(C2=NOC3(C2)C[C@@H](C(N)=O)N(C(=O)C2(C)CC2)C3)c1 (some centres undefined) | 2
CCc1ccccc1NC(=O)C1CCCN1S(=O)(=O)c1ccc(-c2ccc(=O)[nH]n2)s1 (centres undefined) | 1
O=C(CC(=O)c1ccccc1)Nc1cc([N+](=O)[O-])ccc1Cl | 3
CCC(C)[C@H](NC(=O)Nc1ccccc1F)C(=O)O (some centres undefined) | 9
CC(=O)OCC(=O)Nc1c(C)cc(C)cc1C | 9.9* | TTR inh HuH7=-11;TTR act confirm=1
Nc1[nH]c(C(=O)c2ccccc2)c(-c2ccc(Br)cc2)c1C(=O)N1CCN(CCO)CC1 | -2
Cc1ccc(NC(=O)CSc2nc(N)cc(=O)[nH]2)cc1S(=O)(=O)N1CCCCCC1 | 1
CC1=C([N+](=O)[O-])C(c2ccc(Cl)cc2)NC(=O)N1C (centres undefined) | 2
COc1cc2c(=O)n(CC3CCCO3)c(=O)n(CC(=O)Nc3ccc(F)cc3F)c2cc1OC (centres undefined) | 0
